The record followed here is PubChem BioAssay (EPA / NIEHS).

Molecules are shown by their SMILES. Results filed as inconclusive are left out. Calls of active or inactive are those of the source. How the source made its calls: active means hit-call score of the fitted dose curve at least 0.9, where 1 is the maximum; inconclusive means response in the unintended direction; inactive means score below 0.9.

Bile acid receptor (Homo sapiens), sequence (Q96RI1 whole entry, looked up): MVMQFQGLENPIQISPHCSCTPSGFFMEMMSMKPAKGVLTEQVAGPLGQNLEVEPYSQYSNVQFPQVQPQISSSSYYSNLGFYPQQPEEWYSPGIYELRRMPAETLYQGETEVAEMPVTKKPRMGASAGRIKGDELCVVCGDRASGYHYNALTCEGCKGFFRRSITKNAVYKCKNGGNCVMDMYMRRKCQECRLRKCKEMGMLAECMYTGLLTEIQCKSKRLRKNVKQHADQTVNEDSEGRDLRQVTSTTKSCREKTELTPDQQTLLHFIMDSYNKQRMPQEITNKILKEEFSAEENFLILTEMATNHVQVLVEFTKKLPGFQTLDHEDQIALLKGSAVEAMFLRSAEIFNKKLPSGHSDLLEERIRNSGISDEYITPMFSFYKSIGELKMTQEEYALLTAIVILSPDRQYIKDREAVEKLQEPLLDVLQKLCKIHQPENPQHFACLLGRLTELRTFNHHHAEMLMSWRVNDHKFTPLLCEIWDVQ

For the test, the target named is Bile acid receptor (Homo sapiens) (UniProt Q96RI1). Description: OT_FXR_FXRSRC1_0480: Odyssey Thera (OT) 8-hour HEK293T Protein-Complementation Assay for Farnesoid X receptor/SRC-1 Co-activator (AID 2283383). In outline:
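Readings were taken 8 h after dosing HEK293T cells in a split-reporter complementation format pairing FXR with SRC-1. Increased fluorescence relative to DMSO-treated wells defined activity.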
For orientation: AC50 means the concentration at which the activity in the assay is half-maximal. For `CCOCn1c(-c2ccc(Cl)cc2)c(C#N)c(Br)c1C(F)(F)F`, the AC50 was 12.3 µM (active).
As to `Cc1cc(Cl)ccc1OCCCC(=O)O`, the outcome was inactive.
With `O=C(CBr)c1ccc(O)cc1`, the compound was classed as inactive.
For `O=C(NC(=O)c1c(F)cccc1F)Nc1cc(Cl)c(OC(F)(F)C(F)C(F)(F)F)cc1Cl` (centres undefined), the AC50 was 50 µM (active).
Take `CCCSP(=S)(OCC)Oc1ccc(SC)cc1` (centres undefined): the concentration at half-maximal activity (AC50) was 22.8 µM (active).
As to `CCCCCCCCCCCCN(C)C`, the compound was classed as inactive.
Regarding `O=C(O)C1(c2ccc3c(c2)OC[C@H](Cc2ccc(-c4ccccc4)cc2)[C@H]3O)CCCC1`, the concentration at half-maximal activity (AC50) was 77 µM (active).
On to `C=CCN=C=S`, for which the compound was called inactive.
As to `CC(C)=CC1C(C(=O)OCc2cccc(Oc3ccccc3)c2)C1(C)C` (centres undefined), the compound was classed as inactive.
As to `O=C(NC(=O)c1c(F)cccc1F)Nc1ccc(Cl)cc1`, the result was inactive.
Regarding `Nc1ncn[nH]1`, the outcome was inactive.
Consider `CCOP(=S)(OCC)O/N=C(\C#N)c1ccccc1`, for which the AC50 is 32.5 µM (active).
Take `CC1(C)[C@H](C(=O)O[C@H](C#N)c2cccc(Oc3ccccc3)c2)[C@@H]1/C=C(\Cl)C(F)(F)F`: the outcome was inactive.
As to `OCCCCO`, the result was inactive.
Same read-out and setting: for `COCCl` the value was “inactive”; for `Cc1cc(Cl)ccc1O`, “inactive”; for `O=C(CCl)Nc1ccccc1`, “inactive”.
On to `O=S1OC[C@@H]2[C@H](CO1)[C@]1(Cl)C(Cl)=C(Cl)[C@@]2(Cl)C1(Cl)Cl` (some centres undefined), for which the AC50 was 43.3 µM (active).
As for `O=C(O)COc1cc(Cl)c(Cl)cc1Cl`, the call was inactive.
